Compound activity as filed in PubChem BioAssay.
Sampled rows, rich in hits. Any-hit rate of the full collection: about 3%.
PfHsp90 set2: growth inhibition of PfHsp90-expressing yeast, primary screen, antimalarial PfHsp90 inhibitor project, S. cerevisiae, BacTiter-Glo luminescence, single point, set 2 | AID 504621, 2011 | actives 0.32% (n = 310,000) | inhibition, % at 9.4 µM | BacTiter-Glo ATP, 48 h; yeast lacking PDR1 and PDR3 efflux regulators;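 active = every replicate shows inhibition above about 80%, whatever the replicate mean, limit read from the data; inconclusive = mean inhibition reaches the set limit but some replicate falls short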;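 note: 0% = DMSO neutral controls and 100% = 20 µM radicicol positive controls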
esBAF inh: Bmi1 luciferase reporter increase in mESCs, primary screen, esBAF inhibitor project, mouse ES cells, Bmi1 luciferase knock-in, single point; 24 h; 100% = twice the neutral-well signal; reporter increase, % at 12.5 µM; actives 2% (n = 350,000); in the data active = activation above about 40%; inconclusive = no clear call, values can overlap the other calls;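 note: 0% = median of the plate's neutral control wells and 100% = double that signal; a rise in the Bmi1 reporter signal indicates esBAF inhibition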
MITF TRPM1 HTS: activators of MITF-driven TRPM1 promoter reporter, primary screen, cell-based, SK-MEL-5, luciferase, single point; SK-MEL-5 TRPM1-promoter luciferase, 24 h; % of positive control, neutral wells = 0; AID 588334, 2011; activation, % at 12.5 µM; actives 0.75% (n = 300,000);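 active = mean activation of at least 80% with every replicate also reaching 80%; inconclusive = mean reaches 80% but some replicate falls short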;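 note: 0% = neutral control wells and 100% = parthenolide positive control wells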
Wnt act: Wnt/beta-catenin pathway activators, primary screen, cell-based, plate reader, single point; Wnt/beta-catenin reporter cell assay, activator; activation, % at 9.35 µM; actives 1.2% (n = 300,000); AID 743398, 2014; in the data active = activation above about 30%, passing the limit was not always enough; inconclusive = no clear call, values can overlap the other calls;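 note: 0% = neutral control wells and 100% = positive control wells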
Vif imaging: HIV Vif self-association inhibitors, primary screen, imaging, HEK293T, single point; HEK293T cells, Vif self-association by quenched fluorescence, 24 h; inhibition, % at 7.49 µM; actives 0.35% (n = 340,000); in the data active = inhibition above about 50%, passing the limit was not always enough; inconclusive = no clear call, values can overlap the other calls; inactive = below about 31%
Glyco luc inh: increase of ERlucT glycosylation luciferase signal, primary screen, N-linked glycosylation inhibitor project, D54 ERlucT cells, luminescence, set 2 | D54 ERlucT glycosylation luciferase reporter, 24 h; percent of 100 nM tunicamycin response | reporter increase, % at 12.5 µM | actives 0.23% (n = 360,000);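 active = mean luciferase reporter signal, scaled so untreated is 0 and the glycosylation-blocking control 100, at or above a set limit in every replicate; inconclusive = mean reaches the limit but not every replicate does; inactive = mean below the limit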;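 note: luciferase carries N-glycosylation sites so blocking glycosylation raises the light; 0% = median of neutral control wells and 100% = median of 100 nM tunicamycin wells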
* hit, by the source's call; ? = inconclusive; . = no result shown.

SMILES	PfHsp90 set2	esBAF inh	MITF TRPM1 HTS	Wnt act	Vif imaging	Glyco luc inh
CSc1ccccc1OCc1cc(C(=O)N(C)Cc2ccc3nsnc3c2)no1	-3	28	78	35*	-10	-7
O=C(NC(=S)Nc1ccccc1)c1ccc(-c2ccccc2)cc1	-3	62*	47	19	3	-1
CC1=NOC(=O)/C1=C\c1ccc(-c2ccc(Br)cc2)o1	105*	.	-80	-5	-9	16
O=c1c2ccccc2nnn1COc1cccc(Cl)c1	-28	59*	44	7	-8	0
CCOc1ccccc1CNC(=O)C(C)n1nc(C)c2c(C)n(-c3ccccc3)nc2c1=O (stereo not drawn)	4	9	-24	-2	-5	-5
CCc1ccc(OCC(=O)N/N=C/c2ccc(OS(=O)(=O)c3ccc(C)cc3)c(OC)c2)cc1	-2	-3	-1	-1	7	1
CN1c2cccc3cccc(c23)N(C)C1(C)C	26	-5	-1	-10	1	-7
CC(C)CC#Cc1ccc2c(c1)O[C@H](CN(C)Cc1cccnc1)[C@H](C)CN([C@H](C)CO)S2(=O)=O	.	-2	.	.	.	.
Cc1ccnc(NC(=O)c2ccc3c(c2)OCO3)c1	25	-31	74	15	3	-12
O=C(/C=C/c1ccco1)Oc1ccc(C(=S)N2CCOCC2)cc1	13	.	1	84*	-1	-2
Fc1ccc2cnc(-c3cccnc3)cc2c1	-16	31	48	9	-5	3
Cc1cccc(N2CCN(C(=O)CNC(=O)C3CCCCC3)CC2)c1C	-3	?	22	3	-7	0
Cc1nc(C)c(-c2csc(Nc3ccc(Cl)cn3)n2)s1	.	60*	.	0	-31	-2
O=C(NC(Cc1c[nH]c2ccccc12)c1nnc2n1CCCCC2)c1cccs1 (stereo not drawn)	7	10	-3	3	-2	3
Cc1c(/C=C/C(=O)c2cccs2)cnn1C	3	33	50	57*	-1	1
COc1ccc(NC(=O)CN(C)CC(=O)Nc2ccc(Cl)c(S(=O)(=O)N(C)C)c2)cc1	.	6	4	0	-2	1
c1ccc2oc(SCc3cn4ccccc4n3)nc2c1	-9	.	37	?	4	-10
Cn1cc(C(=O)N/N=C/C(Br)=C\c2ccccc2)ccc1=O	16	6	-25	.	.	?
COc1cc2c(cc1OC)-c1cc(Nc3ccccc3)nc(=O)n1CC2	-23	.	.	45*	-3	5
CO[C@@H]1CN(C)C(=O)c2cc(NC(=O)C3CC3)ccc2OC[C@H](C)N(C)C[C@@H]1C	.	-5	.	.	.	.
COc1ccc(/C=N/NC(=O)c2sccc2C)c2ccccc12	-17	.	.	29	-4	-2
CC(C)(C)c1[nH]nc2c1C(C1C=CCCC1)C(C#N)=C(N)O2 (stereo not drawn)	7	3	.	.	-5	2
CN1CCc2c(sc3c2C(=O)NC(c2ccccc2)N3)C1 (stereo not drawn)	-6	.	2	20	2	3
CC(=O)N1CCc2c(sc(NC(=O)c3ccc([N+](=O)[O-])o3)c2C#N)C1	1	.	-93	67*	-5	-22
O=C(Nc1cccc(C(F)(F)F)c1)c1csc(COCCO)n1	.	1	.	4	-1	0
SMILES	PfHsp90 set2	esBAF inh	MITF TRPM1 HTS	Wnt act	Vif imaging	Glyco luc inh
O=C(COC(=O)c1ccccc1Br)NC1CCCC1	16	50*	58	-6	80*	-1
CC(=O)c1cccc(NC(=S)NC(=O)c2cccc(C)c2)c1	-3	.	109*	29	0	-3
Cc1cc(NC(=O)C2C3C(=O)N(CCC(C)C)C(C(=O)NCc4ccccc4)C34C=CC2(C)O4)no1 (stereo not drawn)	-18	-3	13	.	16	-1
CNC(=O)c1sc(-c2ccc(Cl)cc2)nc1C	10	68*	40	8	7	-1
CCn1nnnc1SCC(=O)c1ccc2c(c1)OCCO2	15	?	16	12	-5	0
CC1CCCCN1CCCNC(=O)c1ccc2nc(N3CCCCC3)sc2c1 (stereo not drawn)	9	58*	.	12	.	0
O=C(COc1ccccc1Cl)NC(=O)NC1CCCC1	4	24	97*	.	-4	-2
CC(=O)N1N=C(c2ccccc2)CC1c1cn(C)c2ccccc12 (stereo not drawn)	-9	32	-7	90*	-11	0
Nc1c2c(=O)oc(-c3ccccc3)cc2nn1-c1ccccc1	-20	70*	.	.	-6	8
CC(C)NC(=O)c1cccc(C(F)(F)F)c1	25	.	-4	.	-5	1
O=C(Cc1cc(=O)oc2cc(O)ccc12)N[C@@H](Cc1c[nH]c2ccccc12)C(=O)O	18	-7	-21	10	6	3
Oc1ccc(Nc2nc(-c3cccnc3)cs2)cc1	14	39	.	.	-5	-11
C/C(=N\Nc1ncc(Cl)cc1Cl)c1ccccn1	108*	.	-95	.	3	-21
COc1ccccc1CNC(=O)C[C@@H]1C[C@H]2c3cc(NC(=O)CC4CC4)ccc3O[C@H]2[C@H](CO)O1	.	3	.	.	.	.
COc1ccc(C(=O)Nc2nc3ccccc3[nH]2)cc1S(=O)(=O)N1CCCC1	9	45*	10	5	-4	-1
NC(N)=N/N=C/c1ccccc1OC(F)F	.	-3	1	0	20	0
COc1ccccc1-c1ccc2n(c1=O)C[C@H]1[C@H](CO)[C@@H](C(=O)O)N(C(=O)c3cccnc3)[C@@H]21	.	2	.	.	.	.
C[C@@H]1CCCCO[C@@H](CN(C)Cc2ccc(Cl)c(Cl)c2)[C@H](C)CN([C@H](C)CO)C(=O)c2cc(NC(=O)Nc3ccc(C(F)(F)F)cc3)ccc2O1	.	-1	.	.	.	.
COc1ccc(-c2cc(C(=O)NCC(C)C)no2)cc1	16	.	87*	.	4	0
COCC(=O)N[C@@H]1CC[C@@H](CC(=O)NCc2ccc(Cl)cc2)O[C@@H]1CO	.	1	.	.	.	.
O=C1C[C@@H](c2ccc(O)cc2)Oc2cc(O)cc(O)c21	5	16	22	6	-3	0
Nc1cc(Cl)ccc1C(=O)OCC(=O)NCc1cccs1	25	53*	26	12	2	-1
